Screening data deposited in PubChem BioAssay by National Center for Advancing Translational Sciences (NCATS).
PNC inhibitor: High Content Assay for Compounds that inhibit the Assembly of the Perinucleolar Compartment | PC3M PTB-GFP, PNC prevalence imaging, 16 h; stronger effect = lower value | activity change (PNC), negative = inhibition, % at 10 µM | AID 2417, 2010 | 140,000 tested, 3.1% active;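 active means readout at or below -70, meaning at least 70% loss of cells showing the perinucleolar compartment, a nuclear body marking cancer cells; inconclusive means readout between -30 and a set limit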
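Read-out is percentage of cells bearing a perinucleolar compartment, from automated 20x imaging of fixed, Hoechst-stained PC3M PTB-GFP cells. Cells were seeded 4 h, then exposed 16 h to compound (23 nl of library stock) in duplicate plates.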
ALOX15B inhib: qHTS Assay for Inhibitors of 15-hLO-2 (15-human lipoxygenase 2); AID 881, 2007; purified 15hLO-2, xylenol orange hydroperoxide absorbance; 110,000 tested, 0.56% active; Potency, µM (top dose mostly 57.1 µM), hits mostly inhibitors; Polyunsaturated fatty acid lipoxygenase ALOX15B (Homo sapiens), O15296; further: nearly all actives have a fitted effect of over 60% in size
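Enzyme 50 nM, AA 45 uM, 25 mM Hepes pH 7.5 + 0.01% Triton X-100; cpd preinc 15 min RT, rxn 90 min RT; stop/detect with 200 uM XO + 300 uM Fe(II) in 50 mM H2SO4, 30 min; A573/A405.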
ALOX12 inhib: qHTS Assay for Inhibitors of 12-hLO (12-human lipoxygenase) | Polyunsaturated fatty acid lipoxygenase ALOX12 (Homo sapiens), P18054 | purified 12-hLO, xylenol orange hydroperoxide absorbance | Potency, µM (series often up to 57.1 µM), actives largely listed as inhibitors | 150,000 tested, 0.12% active; further: nearly all actives have a fitted effect of over 55% in size
Target sequence (P18054 whole entry, looked up): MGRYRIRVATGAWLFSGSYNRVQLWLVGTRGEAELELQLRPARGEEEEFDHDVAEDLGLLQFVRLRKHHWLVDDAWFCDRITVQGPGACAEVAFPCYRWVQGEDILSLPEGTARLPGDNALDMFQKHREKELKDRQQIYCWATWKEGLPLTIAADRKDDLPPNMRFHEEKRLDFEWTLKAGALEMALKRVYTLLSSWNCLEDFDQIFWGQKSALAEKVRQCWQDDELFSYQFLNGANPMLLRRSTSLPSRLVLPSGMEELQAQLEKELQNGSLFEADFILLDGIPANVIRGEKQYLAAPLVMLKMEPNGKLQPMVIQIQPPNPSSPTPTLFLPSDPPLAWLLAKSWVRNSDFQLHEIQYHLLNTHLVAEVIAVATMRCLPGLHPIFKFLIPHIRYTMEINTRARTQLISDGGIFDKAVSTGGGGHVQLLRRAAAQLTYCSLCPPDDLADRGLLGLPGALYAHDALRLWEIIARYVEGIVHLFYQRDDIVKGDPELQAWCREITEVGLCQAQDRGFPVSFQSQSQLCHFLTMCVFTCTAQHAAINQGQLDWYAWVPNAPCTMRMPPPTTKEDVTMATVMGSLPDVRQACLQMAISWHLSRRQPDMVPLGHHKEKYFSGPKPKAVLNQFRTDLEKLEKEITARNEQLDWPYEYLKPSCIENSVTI
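150 nM 12hLO, 25 mM Hepes pH 7.0 + 0.01% Triton X-100; cpd preinc 15 min RT; 40 uM arachidonic acid, 30 min RT; Fe-XO 30 min; A573/A405 ratio as read-out.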
Of the large screens only hits and unclear results are named; the others gave an inactive call. The list is not random: actives were taken first. Their share in the collection is about 3.2%. Unless noted, the call rests on the fitted dose curve; in most records, active means well fitted curve in the direction sought with a large enough effect; inconclusive means small, poorly fitted or top-dose-only effect, or another doubt; inactive means no such curve, though single readings can be large; an effect the other way counts as inactive or inconclusive.

CCS(=O)(=O)c1ccc(-c2csc(-c3ccc(Cl)cc3)n2)c(Cl)c1Cl	PNC inhibitor inconclusive
COc1ccc(Cn2nnnc2C(c2ccncc2)N2CCOCC2)cc1 (stereo unspecified)	PNC inhibitor -99
N[C@H](CCCC(=O)O)C(=O)O	none (no result: PNC inhibitor)
CCN1CCN(Cc2nc3c(c(=O)n(C)c(=O)n3C)n2C(C)C(C)=O)CC1 (stereo unspecified)	none
O=C1C2C(C(=O)N1/N=C/c1ccc(N3CCCCC3)o1)C1C=CC2C12CC2 (stereo unspecified)	none (no result: ALOX15B inhib)
COc1ccc(C(c2nnnn2CC2CCCO2)N2CCN(c3ccc(F)cc3)CC2)cc1 (stereo unspecified)	PNC inhibitor -86
COc1cc2cc(CN(Cc3nnnn3C3CCCC3)C3CCCC3)c(=O)[nH]c2cc1OC	PNC inhibitor inconclusive
COc1cc(/C=N/Nc2snc(SC)c2C#N)cc(OC)c1OC	PNC inhibitor -105.3, ALOX15B inhib inconclusive
COc1ccc(-c2nc(-c3ccccc3)c(Nc3c(C)cccc3C)o2)cc1	none (no result: PNC inhibitor, ALOX15B inhib)
Cc1nc2c(c(C)c1C#N)C(=O)c1ccccc1-2	PNC inhibitor -96.3 (no result: ALOX15B inhib)
Cc1cc(C)cc(OCC(=O)OC/C(O)=C(\C#N)c2nc3ccccc3[nH]2)c1	none (no result: ALOX15B inhib)
CNC(=O)C1(C)C=CCN1C(=O)c1ccccc1 (stereo unspecified)	none
Cc1sc2ncnc(OCC(=O)Nc3ccc4c(c3)OCCO4)c2c1C	none
NC(Cc1ccc(O)c(O)c1)C(=O)O (stereo unspecified)	none (no result: PNC inhibitor)
CCOc1ccc(NC(=O)Cn2nnc(-c3ccccc3NC(=O)C3CC3)n2)cc1	none
Cc1cc(C=C2C(=O)c3ccccc3C2=O)c(C)n1-c1ccc(Cl)cc1	none
O=C(Nc1ccccc1)c1ccc(NCc2ccco2)c(S(=O)(=O)N2CCOCC2)c1	PNC inhibitor -88
CC12CCC(c3c(C(=O)Nc4nccs4)nn(-c4ccccc4)c31)C2(C)C (stereo unspecified)	none
OC(Cn1nnc2ccccc21)Cn1c(C(F)(F)F)nc2ccccc21 (stereo unspecified)	PNC inhibitor inconclusive
O=C(COc1ncnc2sccc12)Nc1ccc2c(c1)OCCO2	PNC inhibitor -112
COc1ccc(C2NC(=S)NC(C)=C2C(=O)Nc2ccccn2)cc1OC (stereo unspecified)	PNC inhibitor inconclusive (no result: ALOX15B inhib)
Cc1cc(C)n(-c2nnc3n2N=C(c2ccccc2)CS3)n1	PNC inhibitor -135
O=c1cc(-c2cc(O)c(O)c(O)c2)oc2cc(O)cc(O)c12	ALOX15B inhib 13µM (no result: PNC inhibitor)
Cc1cc(C(=O)N/N=C2\CCCc3ccccc32)c(C)o1	PNC inhibitor -113.4 (no result: ALOX15B inhib)
Nc1nc2ccccc2n1C(=O)CCc1ccccc1	PNC inhibitor -86.7
CC1CCN(S(=O)(=O)c2ccc(NC(=O)Cn3nnc(-c4ccccc4)n3)cc2)CC1	PNC inhibitor -100.0
Cc1cc(C)nc(NC(=O)c2cc([N+](=O)[O-])cc([N+](=O)[O-])c2)n1	PNC inhibitor -113.4 (no result: ALOX15B inhib)
O=C(NCC1CCCO1)c1onc(CSc2cccc3ccccc23)c1C(=O)O (stereo unspecified)	none
CCNc1ncc2ncc(=O)n(Cc3cccs3)c2n1	none (no result: PNC inhibitor, ALOX12 inhib)
CCNc1ccc(S(N)(=O)=O)cc1[N+](=O)[O-]	none (no result: ALOX15B inhib)
CCC(=O)Nc1nc2c(OC)ccc(C)c2s1	none (no result: ALOX15B inhib)
COCC(=O)N1CCC2(CCCN(Cc3cc(C(F)(F)F)cc(C(F)(F)F)c3)C2)CC1	none (no result: PNC inhibitor)
Cc1cc(C)nc(NC(=O)c2ccc([N+](=O)[O-])o2)n1	PNC inhibitor -86.0 (no result: ALOX15B inhib)
CCN(CC)S(=O)(=O)c1ccc(N=Nc2c(C)[nH]n(C(N)=S)c2=O)cc1	none (no result: ALOX15B inhib)
Cc1cccc2cc(CN(Cc3ccc(F)cc3)Cc3nnnn3C3CCCC3)c(=O)[nH]c12	none
O=C(Nc1ccc(S(=O)(=O)NC2CCCCC2)cc1)c1ccc(Br)o1	PNC inhibitor inconclusive
O=c1cc(-c2ccc(O)cc2)oc2cc(O)cc(O)c12	none (no result: PNC inhibitor)
CN(C)S(=O)(=O)c1ccc(-c2csnn2)s1	PNC inhibitor inconclusive
COc1cccc(C2(O)CCN(C(=O)Cc3cccnc3)CC2)c1	PNC inhibitor inconclusive
CC1CCc2sc(NC(=S)NC(=O)c3ccccc3)c(C#N)c2C1 (stereo unspecified)	PNC inhibitor -80.2 (no result: ALOX15B inhib)
Cc1cc(Cl)c(S(=O)(=O)Nc2ccon2)cc1OCC(=O)NC1CCCCC1	PNC inhibitor inconclusive
CCCCN(CC)CCCNC(=O)CC1Oc2ccccc2NC1=O (stereo unspecified)	PNC inhibitor -109
CC1=C(C(=O)OC(C)(C)C)C(c2cccs2)NC(=O)N1 (stereo unspecified)	PNC inhibitor -95 (no result: ALOX15B inhib)
CC(C)(C)NC(=O)CSc1nncn1NCc1c(Cl)cccc1Cl	PNC inhibitor -100.0 (no result: ALOX15B inhib)
COC(=O)C1(CC(C)C)C=C2C(=C(c3ccccc3)C(=O)C2C)CN1 (stereo unspecified)	none (no result: PNC inhibitor)
CCc1cccc2c(C(=O)CSc3nncn3-c3ccc(OC)cc3)c[nH]c12	PNC inhibitor -104 (no result: ALOX15B inhib)
Cc1cccc(-n2c(C)cc(C=C3C(=O)c4ccccc4C3=O)c2C)c1	PNC inhibitor -84.6
CCNc1ncc2nc(-c3ccc(Cl)cc3)c(=O)n(-c3ccccc3)c2n1	none (no result: PNC inhibitor)
O=C(NC(=S)Nc1ccccc1N1CCOCC1)c1ccc(-c2cccc(Cl)c2)o1	none (no result: ALOX15B inhib)
Cc1ccc(S(=O)(=O)N(CC(=O)N2CCN(c3ccccc3F)CC2)C2CCCCC2)cc1	none
COc1ncc2nc(C)c(=O)n(C[C@H]3CCCO3)c2n1	none (no result: PNC inhibitor)
N=C(N)c1ccc(/C=C\c2ccc(C(=N)N)cc2)cc1	none (no result: PNC inhibitor)
Cc1noc(C)c1S(=O)(=O)N(CCc1ccccc1)Cc1ccccc1	none
Cc1ccc(C(=O)N/C(=C\c2ccc(Cl)cc2)C(=O)NCC2CCCO2)cc1 (stereo unspecified)	none (no result: ALOX15B inhib)
c1ccc(CNc2ccnc(-c3ccoc3)n2)cc1	none (no result: PNC inhibitor)
Cc1cccc(-n2c(=O)[nH]c3c(C(N)=O)nc(C(C)C)nc32)c1	PNC inhibitor -100.0 (no result: ALOX15B inhib)
CN1CCCC1CCNS(=O)(=O)c1ccc(Br)cc1 (stereo unspecified)	PNC inhibitor -109.2 (no result: ALOX15B inhib)
N=C(N)N1CCc2ccccc2C1	none
O=C(O)Cn1cc2c(n1)CCCCC2	PNC inhibitor inconclusive
COC(=O)N1C2CC(=O)O[C@@H]3c4cc5c(cc4[C@]1(C)[C@@]3(Br)c1ccccc12)OCO5	none (no result: PNC inhibitor, ALOX15B inhib)
CCOC(=O)N1CCN(S(=O)(=O)c2ccc(F)cc2)CC1	none
CS(=O)(=O)Nc1ccc(C(=O)N2CCN(c3ccccc3)CC2)cc1	none
O=c1cc(-c2ccccc2O)oc2cc(O)ccc12	none (no result: PNC inhibitor)
Cc1ncoc1C(=O)Nc1nccs1	none
CCCCCCCC1=Cc2ccccc2C(CC(=O)c2ccccc2)N1C(=O)OC (stereo unspecified)	none (no result: PNC inhibitor, ALOX15B inhib)
Cc1c(C(=O)Nc2ccc3c(c2)CCC3)cccc1[N+](=O)[O-]	PNC inhibitor -113.8 (no result: ALOX15B inhib)
CC(C)NC(=O)C1(c2ccccc2)CC1(Cl)Cl (stereo unspecified)	none (no result: ALOX15B inhib)
CCOc1cc(/C=N/NC(=O)C(=O)NC)cc(Br)c1O	none (no result: ALOX15B inhib)
O=c1cc(-c2ccccc2)oc2cc(O[C@@H]3O[C@H](CO)[C@@H](O)[C@H](O)[C@H]3O)c(O)c(O)c12	none (no result: PNC inhibitor)
Cc1ccc(-c2cc(C(F)(F)F)n3ncc(C(=O)N4CCCc5ccccc54)c3n2)cc1	PNC inhibitor -100 (no result: ALOX15B inhib)
CC(C)CCNC(=O)c1ccc(C2SCC(=O)N2Cc2ccco2)cc1 (stereo unspecified)	PNC inhibitor -110.0 (no result: ALOX15B inhib)
CCOC(=O)CN1C(=O)CSc2ccccc21	none
COc1ccc(C2C(C#N)=C(C)NC3=C2C(=O)c2ccccc23)cc1 (stereo unspecified)	none
